Results taken from PubChem BioAssay (NCI).
This is part of a sample that, as a whole, favours compounds with a hit. Of some 83,000 tested, about 20% had one in any assay.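 96-well plates, one dose, 48 hours. Percent growth reported; active if below 10.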 Calls of active or inactive are those of the source.

Columns and labels:
Test in all cases: NCI-60 one-dose screen, 48 h (100 = growth as untreated, 0 = no growth, -100 = all killed)
Conditions in all cases: 10 µM unless noted
[1] = test system: SK-MEL-2 melanoma
[2] = test system: EKVX NSCLC
[3] = test system: UO-31 renal
[4] = test system: TK-10 renal
[5] = test system: ACHN renal
[6] = test system: A498 renal
[7] = test system: CCRF-CEM leukemia
[8] = test system: MOLT-4 leukemia
[9] = test system: SR leukemia
[10] = test system: SN12C renal

Measured: growth

NS(=O)(=O)c1ccc(-n2nc(-c3ccccc3)ccc2=O)cc1
inactive: [1] 101% | [2] 118% | [3] 91.9% | [4] 132% | [5] 108% | [6] 102% | [7] 95.6% | [8] 96.4% | [9] 83.9%

COc1cc(F)c(-c2nc3c(C)cccc3n2Cc2c(F)cccc2F)c(F)c1
inactive: [1] 93.6% | [2] 87.9% | [3] 72.2% | [4] 90.5% | [5] 101% | [6] 87% | [7] 98.6% | [8] 60.6% | [9] 88.3%

C[C@]12CC[C@@H]3c4ccc(O)cc4CC[C@H]3[C@@H]1C[C@H](O)C2
inactive: [1] 82.4% | [2] 44% | [3] 71.4% | [4] 96.4% | [5] 99.7% | [6] 44.6% | [7] 52.7% | [8] 47.5% | [9] 25.4%

S=C(Nc1ccccc1)c1ccccn1
inactive: [1] 103% | [2] 93.1% | [3] 57% | [4] 109% | [5] 93.5% | [6] 91.4% | [7] 37.5% | [8] 80% | [9] 56.1%

COc1cc(-c2csc(NC(=O)Nc3ccc(C(F)(F)F)cc3)n2)cc(OC)c1OC
active: [1] -23.8% | [2] 5.7% | [3] -2.16% | [4] 4.58% | [5] 3.21% | [6] -24.1% | [7] 5.13% | [8] -9.27% | [9] -3.44%

Cc1nccc2c3ccc(OCc4cn(-c5ccc(Br)cc5)nn4)cc3n(CC(C)C)c12
inactive: [1] 53% | [10] 61.5% | [3] 38.4% | [4] 41.1% | [5] 61.9% | [6] 53% | [7] 35.1%
active: [8] 2.93%

CCOC(=O)CC[C@H](NC(=O)c1ccc(NC)c2ccccc12)C(=O)OCC
inactive: [1] 106% | [2] 89.4% | [3] 93.8% | [4] 90.6% | [5] 98.8% | [6] 91% | [7] 91.2% | [8] 98.6% | [9] 101%

C#C[C@@]1(O)[C@@H](CO)O[C@@H](n2cnc3c(-c4ccccc4)ncnc32)[C@@H]1O
inactive: [1] 107% | [2] 97.7% | [3] 92.5% | [4] 100% | [5] 115% | [6] 106% | [7] 102% | [9] 101%

O=C1CS/C(=N/c2nnc(-c3ccc(O)cc3)s2)N1
inactive: [1] 108% | [2] 92.7% | [3] 93.5% | [4] 115% | [5] 103% | [6] 108% | [7] 97% | [8] 80.5% | [9] 93.1%

CCSc1ccc(C2C(Br)C(=O)N2c2cc(OC)c(OC)c(OC)c2)cc1 (centres undefined)
inactive: [1] 63.7% | [2] 70.2% | [3] 26.2% | [4] 76.6% | [5] 32.6% | [7] 12.3% | [8] 20% | [9] 16.3%
active: [6] -14.3%

COC(=O)/C=C/c1cc(OC)c2c(c1)[C@@H](C(=O)OC)[C@H](c1ccc(OC)c(OC)c1)O2
inactive: [1] 31.4% | [2] 38.5% | [3] 45.9% | [4] 64.1% | [6] 22.1% | [7] 18.7% | [8] 22.9% | [9] 26%

Nc1c(C(=O)Nc2ccccc2Cl)sc2nc3c(cc12)CN(Cc1ccccc1)CC3
inactive: [1] 95.6% | [2] 93% | [3] 99.7% | [4] 98.5% | [5] 104% | [6] 85.4% | [7] 91.7% | [8] 89.6% | [9] 87.1%

C=C1C(=O)O[C@H]2[C@H]1CC/C(COC(=O)Nc1nc3ccccc3[nH]1)=C\CC[C@@]1(C)O[C@@H]21
active: [7] 6.53%
inactive: [1] 68.1% | [2] 58.7% | [3] 43.1% | [4] 46.3% | [5] 32.5% | [6] 102% | [8] 45.9% | [9] 16.2%
